# Reference: PubChem BioAssay AID1063 (University of Pittsburgh Molecular Library Screening Center, 2008)
# The whole screen tested about 200,000 compounds, of which about 18,000 (9%) were called active. The full list was thinned out, with actives kept by preference. Values without a mark were called inactive. Cut-off read from the data, not from the text of the source: active = inhibition above about 50%; inactive = the rest.
# Assay: antileishmanial activity against promastigotes – primary screen (AID 1063);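 note: promastigotes grown with compound for 44 hours at 28 °C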
# Settings: Leishmania major promastigotes, resazurin fluorescence viability; at 10 µM; active compounds read high
row,SMILES,inhibition
1,Cn1c(=O)cc(OCC(=O)N2CCN(c3ccccc3F)CC2)c2ccccc21,-1.08%
2,O=C(CSc1nc2ccc([N+](=O)[O-])cc2[nH]1)c1ccc(Cl)cc1,-1.01%
3,CCn1nc(C)c(CN2CCN(Cc3ccc(OC)c(C)c3C)C(CCO)C2)c1C (configuration not stated),5.83%
4,Cc1c(CN2CCCC(C(=O)c3cccc(Cl)c3)C2)c(=O)n(-c2ccccc2)n1C (configuration not stated),16.8%
5,O=C(Nc1ccccc1F)c1ccc(Cn2cc(Br)cn2)cc1,-6.11%
6,CSCCC(=O)N1CCCC(CNC(=O)c2ccccc2Cl)C1 (configuration not stated),-3.88%
7,Cc1c(Cl)cccc1NC(=O)CSc1ccc(-c2cccnc2)nn1,10.9%
8,CC(=O)NC(CC(=O)O)c1ccc(F)cc1 (configuration not stated),-5.31%
9,CCOc1ccc(C2c3[nH]c4ccccc4c3CCN2Cc2cn(CC)nc2C)cc1 (configuration not stated),64.3% (active)
10,O=C(NC1CCCCC1)C1CCCN(S(=O)(=O)c2cccs2)C1 (configuration not stated),-2.02%
11,O=C(Nc1ccc(S(=O)(=O)Nc2ncccn2)cc1)c1cncc(Br)c1,-5.97%
12,Cc1ccc(NC(=O)c2cccnc2C(=O)Nc2ccc(C)cc2)cc1,-1.85%
13,O=S(=O)(c1ccc2c(c1)OCCO2)N1CCc2ccccc21,-6.88%
14,Cc1ccc(CC2CC(=O)N(c3nc(C)cc(C)n3)C2=O)cc1 (configuration not stated),-5.05%
15,O=C(Nc1ccc(NC(=O)c2ccco2)c(Cl)c1)c1cccc([N+](=O)[O-])c1,-5.27%
16,CCCCCCCNc1nc(Cl)nc(NCCO)n1,-8.89%
17,Cc1ccc(-c2cn(S(=O)(=O)c3cccc([N+](=O)[O-])c3)nc2N)cc1,3.16%
18,CSc1ccc(CN2C(=O)NC3(CCCCCC3)C2=O)cc1,9.1%
19,O=C(NCc1ccccc1Cl)C1CCN(S(=O)(=O)N2CCOCC2)CC1,-5.43%
20,CCCCN(CC)CCNC(=O)CCNC(=O)Cn1ccc2ccccc2c1=O,0.35%
21,COc1ccc(CCNC(=O)CCCCn2c(=O)[nH]c3ccccc3c2=O)cc1OC,1.29%
22,CC1CN(c2nc(-c3ccccc3)nnc2-c2ccccc2)CC(C)O1 (configuration not stated),5.94%
23,COc1ccc(CCNc2cc(C)nc3c(-c4ccc(Cl)cc4)c(C)nn23)cc1OC,76.3% (active)
24,c1ccc(-c2cc(N3CCCCC3)c3ccccc3n2)cc1,43.1%
25,CCOc1cc(N2CCOCC2)c(OCC)cc1NC(=O)c1cc(C)nc2ccccc12,6.2%

row,SMILES,inhibition
1,CCCCc1nc(NCc2ccccc2)c(C#N)c2c1CCCC2,40.6%
2,COc1cccc(CN(C)CC(=O)Nc2ccccc2C(=O)Nc2ccccc2)c1,16.9%
3,COc1cccc(NC(=S)N(CCc2c(C)[nH]c3ccccc23)Cc2ccco2)c1,19.9%
4,c1ccc2c(NC3C4CC5CC(C4)CC3C5)nc(N3CCOCC3)nc2c1 (configuration not stated),69.9% (active)
5,O=C(NCC(=O)N(CC1CCCO1)C(C(=O)NC1CCCCC1)c1ccccc1)c1ccco1 (configuration not stated),-4.69%
6,Cc1c(CN2CCCCC2)c(O)n(CCO)c(=O)c1C#N,3.34%
7,Fc1cc(Br)ccc1NC(=S)Nc1cccnc1,5.1%
8,Cc1cc(C)c(C#N)c(SCc2[nH]nc3c2C(c2ccccc2)C(C#N)=C(N)O3)n1 (configuration not stated),8.99%
9,Cc1ccnc(NC(=O)CCC(=O)N(CC(=O)NCc2ccccc2)Cc2ccco2)c1,-5.25%
10,CCN1CCN(C(=O)c2ccc(CN(c3ccc(C)c(C)c3)S(C)(=O)=O)cc2)CC1,3.09%
11,CCOC(=O)CNC(=O)CSc1ccc2nnc(-c3cccnc3)n2n1,4.24%
12,CCCOc1cc(C)c(S(=O)(=O)n2nnc3ccccc32)cc1C,-5.25%
13,Cc1ccc(N(CC(O)CN2CCCC2)S(=O)(=O)c2ccccc2)cc1 (configuration not stated),60.2% (active)
14,CCn1c(CSc2nc(C)cc(C)n2)nnc1SCC(N)=O,-0.87%
15,Cc1cccc(-n2cnc(C(=O)NNC(=S)Nc3ccccc3)c2)n1,87% (active)
16,CCN(CC)CCNC(=O)Cn1cnc2sc(C)c(S(=O)(=O)N3CCOCC3)c2c1=O,-1.31%
17,COC(=O)C(=Nc1ccccc1)/C(C(=O)C(=O)N(C)c1ccccc1)=C(\O)c1ccc(Cl)cc1,-4.81%
18,O=c1cc(CN2CCN(S(=O)(=O)/C=C/c3ccccc3)CC2)c2ccc(O)cc2o1,67.8% (active)
19,CN1C(=O)/C(=C/C=C2\SCCN2C)OC1=S,12.9%
20,CCOC(=O)C1CCN(C(=O)Cn2cc(C#N)c3ccccc32)CC1,0.22%
21,O=C(Nc1cccn(Cc2ccccc2Cl)c1=O)NC1CCCCC1,17.9%
22,COc1ccc(-c2onc(C)c2-c2ccc3c(c2)OCCO3)c(O)c1,72.5% (active)
23,CCC(c1nnnn1C1CCCC1)N(Cc1cccs1)Cc1cc2cccc(C)c2[nH]c1=O (configuration not stated),30.1%
24,CCCOc1ccc(C(=O)C(CCC(CNCC)C(=O)c2ccc(OCCC)cc2)CNCC)cc1 (configuration not stated),100% (active)
25,CC1CC1C(=O)OCC(=O)c1c(N)n(C)c(=O)n(C)c1=O (configuration not stated),-4.6%

row,SMILES,inhibition
1,COc1cccc(CC2(CO)CCCN(CC3=Cc4cc(OC)ccc4OC3)C2)c1 (configuration not stated),-1.53%
2,CCN(CC(=O)NC1CCS(=O)(=O)C1)S(=O)(=O)c1ccccc1 (configuration not stated),47.9%
3,COc1cccc2sc(N(CCCN(C)C)C(=O)C(c3ccccc3)c3ccccc3)nc12,94.5% (active)
4,Cc1nnc(SCC(=O)NNC(=O)c2ccc(Cl)cc2)n1CC1CCCO1 (configuration not stated),-2.51%
5,CCOc1ccc(C(=O)NC2CCN(C(=O)Nc3ccccc3OC)CC2)cc1,-1.82%
6,CCN(CC)Cc1nc2sc(C)c(C)c2c(=O)[nH]1,-6.68%
7,O=C(c1ccc(F)cc1)N1CCCC(c2nc(-c3cccs3)no2)C1 (configuration not stated),5.3%
8,Cc1ccc2cc(CN(c3ccc(C)c(C)c3)S(C)(=O)=O)c(=O)[nH]c2c1,9.29%
9,CCc1nnc(NC(=O)CCC(=O)NCc2ccccc2OC)s1,-6.69%
10,O=C(C(c1ccccc1)c1ccccc1)N1CCN(CC(O)COc2ccccc2)CC1 (configuration not stated),9.16%
11,CS(=O)(=O)N(CC(=O)NC1CCCC1)Cc1ccc(F)cc1,-5.9%
12,COC(=O)CN1C(=S)N(c2ccccc2)C(=O)C1CC(=O)Nc1ccc(Cl)cc1 (configuration not stated),50.4% (active)
13,COc1ccc([N+](=O)[O-])cc1NC(=O)CCc1ccccc1,-3.05%
14,CCOc1ccc(CCN2C(=O)c3cccnc3C2=O)cc1OCC,-10.8%
15,Cc1ccc(C2=NN(C(=O)COc3ncnc4ccccc34)C(c3ccco3)C2)cc1 (configuration not stated),-5.8%
16,O=C1CSC(c2ccccc2)N1c1nc(-c2ccc(Cl)cc2Cl)cs1 (configuration not stated),-6.37%
17,CCOC(=O)C1CCN(C(=O)C2CCN(S(=O)(=O)c3c(C)noc3C)CC2)CC1,-2.98%
18,c1ccc(C(c2ccccc2)N2CCN(Cc3nnnn3C3CCCCC3)CC2)cc1,9.22%
19,Cc1cccc2c1N(CC(=O)OC(C)C)C(=O)C2=O,-12.8%
20,O=C(Nc1nnc(C2CC2)s1)c1ccccn1,84.9% (active)
21,COc1cc(CN(C)Cc2nc3cc(C(F)(F)F)ccc3c(=O)[nH]2)ccc1OC(F)F,8.36%
22,Cc1ccc(S(=O)(=O)NCCSc2ccccc2)cc1[N+](=O)[O-],-8.64%
23,COC(=O)CCC(=O)N1CCCC(CO)(Cc2ccccc2)C1 (configuration not stated),-4.47%
24,N#Cc1ccccc1-n1c(N)c(C(=O)N2CCCC2)sc1=S,52.1% (active)
25,COc1ccccc1NC(=O)CSc1nc2sc(C)c(C)c2c(=O)n1Cc1ccco1,7.51%

row,SMILES,inhibition
1,C/C(=N\Nc1nc2ccccc2[nH]1)c1cccs1,77.2% (active)
2,Cc1ccc(C(=O)Cn2cccn2)cc1,-1.93%
3,O=C(COc1cccc2ccccc12)Nc1cc(S(=O)(=O)N2CCOCC2)ccc1N1CCOCC1,61.2% (active)
4,Cc1cc(C#N)c(SCC(N)=O)nc1-c1ccc(F)cc1,2.96%
5,CC(C)CNC(=O)COC(=O)/C=C/c1ccccc1[N+](=O)[O-],4.47%
6,Cc1ccc(-n2cc(CN(C)Cc3nccn3C)c(-c3cccc(C)c3)n2)cc1,39%
7,c1ccc(-n2nnnc2-c2cccnc2)cc1,-7.89%
8,Cc1ccc(C(C(=O)NC2CCCC2)N(Cc2ccco2)C(=O)CCC(=O)Nc2ccccn2)cc1 (configuration not stated),-1.72%
9,CC12CCC(C(=O)N(NC(=O)c3ccccc3O)C1=O)C2(C)C (configuration not stated),69.9% (active)
10,CC(=O)N(CCCN(C)C)c1nc2ccc(C)cc2s1,-6.81%
11,COc1ccccc1NC(=S)N1CCN(C(c2ccccc2)c2ccccc2)CC1,65.1% (active)
12,O=C(N/N=C/c1sc(N2CCCCC2)nc1-c1cccs1)c1cccnc1,66.3% (active)
13,COC(c1ccccc1)c1nnc(CCC(=O)N2CCN(CCOc3ccccc3)CC2)o1 (configuration not stated),-4.38%
14,Cc1cc(C)nc(Nc2cc([N+](=O)[O-])ccc2C)n1,2.27%
15,Cc1cccc(-c2nc3ccccc3c(=O)n2NC(=O)Cc2ccc(Cl)cc2)c1,53% (active)
16,Cc1nn(Cc2ccc(Cl)cc2)c(Cl)c1/C=N/NC(=O)CNc1ccccc1F,8.05%
17,Cc1cc(SCC(=O)c2ccccc2)nc(SCC(=O)c2ccccc2)n1,-2.75%
18,CCOC(=O)c1sc(NC(=O)CSc2nc(O)c(Cc3ccccc3)c(=O)[nH]2)nc1C,-5.06%
19,N#Cc1c(-c2ccc(Cl)cc2)c2c([nH]c1=S)CCCC2,-2.73%
20,Cn1cc([N+](=O)[O-])c(C(=O)Nc2ccc3c(c2)OCCO3)n1,10.7%
21,O=C1/C(=C\c2ccsc2)NC(=S)N1c1ccccc1,-4.28%
22,COC(=O)COc1ccc(C2NC(=O)NC(C)=C2C(=O)NCc2ccccc2)cc1OC (configuration not stated),-7.17%
